# Source: PubChem BioAssay (several laboratories)
# In the library only some 3.4% were active in any assay of this set; here they are far more common.
# ADAM10 inh = inhibits human ADAM10; actives 0.62% (n = 370,000); inhibition, % at 7 µM; O14672; recombinant ADAM10, EDANS/DABCYL FRET peptide cleavage, 3 h;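 active = inhibition above a per-campaign cutoff equal to the mean of compounds falling between control-based bounds plus 3 SD, cut at about 20% in these data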
# CendR NRP1 mod = NRP-1/CendR interaction modulation; O14786; FAM-RPARPAR peptide binding to NRP-1, fluorescence polarization; inhibition, % at 25 µM; actives 0.85% (n = 360,000);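 active = inhibition or corrected inhibition above about 18%, plus a signal ratio from 0.5 to 1.5, limit read from the data, passing the limit was not always enough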
# KLK7 zymogen act = activates the human kallikrein-7 zymogen | P49862 | AID 652039 | actives 0.9% (n = 370,000) | purified proKLK7, EDANS-DABCYL substrate fluorescence; 100% is mature enzyme control, 0% vehicle | activation, % at 7 µM;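 active = activation above the mean of all tested compounds plus 3 SD, computed per campaign excluding outliers beyond control limits, cut at about 13% in these data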
# HGIII-sPLA2 inh = Blocks human group III sPLA2 activity | Q9NZ20 | QFRET BODIPY PC-A2 liposome hydrolysis, fluorescence | inhibition, % at 12.2 µM | actives 0.56% (n = 370,000) | AID 743126;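 active = inhibition above mean plus 3 SD of compounds lying within the high and low control bounds, cut at about 19% in these data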
# Target sequence (Q9NZ20 whole entry, looked up): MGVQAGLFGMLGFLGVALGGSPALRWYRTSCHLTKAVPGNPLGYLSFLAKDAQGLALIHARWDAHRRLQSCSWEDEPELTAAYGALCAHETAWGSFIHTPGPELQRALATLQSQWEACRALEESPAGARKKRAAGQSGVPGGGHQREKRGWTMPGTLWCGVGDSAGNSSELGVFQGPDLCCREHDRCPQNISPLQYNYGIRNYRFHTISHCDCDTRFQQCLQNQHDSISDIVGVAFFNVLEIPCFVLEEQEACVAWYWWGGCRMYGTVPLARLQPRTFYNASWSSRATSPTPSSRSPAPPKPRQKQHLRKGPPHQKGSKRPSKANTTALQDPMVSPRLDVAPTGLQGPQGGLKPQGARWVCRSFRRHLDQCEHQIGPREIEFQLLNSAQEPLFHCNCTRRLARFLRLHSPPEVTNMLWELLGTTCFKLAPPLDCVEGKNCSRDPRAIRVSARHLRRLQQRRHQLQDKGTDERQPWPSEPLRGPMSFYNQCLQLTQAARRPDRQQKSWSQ
# ADAM17 inh = inhibitors of human ADAM17 | P78536 | AID 720648 | inhibition, % at 6.95 µM | recombinant ADAM17, EDANS/DABCYL FRET peptide cleavage | actives 0.83% (n = 370,000);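 active = inhibition above the mean of compounds lying between control limits plus 3 SD, set per campaign, cut at about 8.5% in these data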
# hGIII sPLA2 conf = human GIII-sPLA2 inhibition, confirmation. shares compounds with HGIII-sPLA2 inh. recombinant hGIII-sPLA2, BODIPY PC-A2 QFRET fluorescence. inhibition, % at 12.2 µM. actives 34% (n = 2,000). AID 743280;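 active = mean inhibition across triplicates above the hit cutoff set in the earlier primary screen, cut at about 19% in these data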
# BODIPY interf = 535nm fluorescence interference, HGIII-sPLA2 counter-screen; shares compounds with HGIII-sPLA2 inh; BODIPY FL product fluorescence interference, QFRET; inhibition, % at 12.2 µM; actives 8.5% (n = 2,000);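 active = average inhibition above the solvent-only control mean plus 3 SD, cut at about 6% in these data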
# 535nm interf DR = 535nm optical interference dose response, HGIII-sPLA2 counter-screen | 240 tested, under 10 active | shares compounds with HGIII-sPLA2 inh | AID 743455 | IC50, µM | BODIPY FL product fluorescence interference, cell-free;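 active = IC50 at or below 10 µM; inactive = IC50 above 10 µM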
# Hits are given with their value; . = inactive; / = no result shown.
SMILES,ADAM10 inh,CendR NRP1 mod,KLK7 zymogen act,HGIII-sPLA2 inh,ADAM17 inh,hGIII sPLA2 conf,BODIPY interf,others
CCc1ccc(CCNC(=O)OC2CCC23CCC(c2ccccc2)CC3)cc1 (centres undefined),.,/,.,.,.,/,/,
CC(C)(C)NC(=S)NNC(=O)c1ccc2ncccc2c1,.,.,.,.,.,/,/,
O=C(CSc1nc2ccccc2c(=O)n1-c1ccccc1F)Nc1ccc2c(c1)CCC2,.,.,.,.,.,/,/,
CCN(CC)CC(=O)Nc1cc(N(C)C)nc2ccccc12,.,.,.,20,.,.,.,
C[C@H]1[C@@H](NC(=O)/C=C/c2ccccc2)CC[C@@]23CCCN2C(=O)CCC[C@@H]13,.,/,/,.,.,/,/,
O=C(Nc1ccn(CCCNCc2ccccn2)c(=O)n1)OCc1ccccc1,.,.,.,21,.,.,.,
COc1ccc(C(C)(C)C)cc1NC(=S)NCCN1CCOCC1,.,.,.,19.9,.,.,.,
COc1ccc(-c2csc(NC(C)c3nc4cc(Cl)c(N5CCCCC5)cc4n3CCOCCO)n2)cc1 (centres undefined),.,.,.,.,.,/,/,
CCOC(=O)[C@H]1[C@H]2COc3ccccc3[C@@H]2N2C(=O)c3ccccc3NC(=O)[C@@]12C,.,.,.,.,.,/,/,
Cc1c(NC(=O)C2CCCN(S(=O)(=O)c3ccc(F)cc3)C2)c(=O)n(-c2ccccc2)n1C (centres undefined),.,/,.,.,.,/,/,
CC(=O)c1ccc(N2CCN(c3ccccc3O)CC2)c([N+](=O)[O-])c1,.,.,.,.,.,/,/,
Cc1ccc(C(=O)NCc2ccco2)cc1S(=O)(=O)N1CCCCC1,.,.,.,.,.,/,/,
CN(Cc1ccccc1)c1nc2c(c(=O)[nH]c(=O)n2C)n1C,.,.,.,.,.,/,/,
COC(=O)[C@]12C=CCN1[C@@H](c1ccc(C(F)(F)F)cc1)c1c(c3ccccc3n1S(=O)(=O)c1ccc(C)cc1)C2,.,/,.,.,.,/,/,
Cc1ccc(CN2CCN(/N=C/c3ccc(N(C)C)cc3)CC2)cc1,.,.,.,21,.,.,.,
Cc1ccc(-c2csc(N3CCN(c4cc5c(cc4Cl)nc(C(C)N)n5CCCO)CC3)n2)cc1 (centres undefined),.,.,.,22.8,.,19.7,.,
C=CCn1c(CSc2ccc(C)cc2)n[nH]c1=S,.,.,.,22,.,25,.,
CC(C)(C)C(=O)NC(=S)Nc1ccc(C(F)(F)F)cc1,.,.,.,21,.,.,.,
COc1ccc(C)cc1NC(=S)NNC(=O)c1ccccc1Cl,.,.,.,.,.,/,/,
CCC(=O)N1Cc2cc(C(=O)NCC(F)(F)F)nc(-c3cccc(-c4cncnc4)c3)c2[C@@H]1CCO,.,.,.,.,.,/,/,
CSCCC(NC(=O)COc1ccccc1)C(=O)N(C)CC(=O)Nc1c(C)cccc1C (centres undefined),.,.,.,21,.,.,.,
O=C(Nc1nc2ncccn2c1-c1ccc(F)c(F)c1)c1ccccc1,.,/,.,.,.,/,/,
CCC(=O)NC(=S)Nc1ccc(OC)cc1OC,.,.,.,21.2,.,.,.,
O=C(O)CNS(=O)(=O)Cc1ccccc1,.,.,.,20.5,.,.,.,
CC(C)c1ccc(NC(=O)Nc2nc(C(N)COCc3ccccc3)cs2)cc1 (centres undefined),.,.,.,22,.,.,.,
SMILES,ADAM10 inh,CendR NRP1 mod,KLK7 zymogen act,HGIII-sPLA2 inh,ADAM17 inh,hGIII sPLA2 conf,BODIPY interf,others
O=C(Nc1cccc(Cl)c1)OCCOc1ccccc1,.,.,.,.,.,/,/,
O=C(CSc1nc2ccccc2nc1N1CCCCC1)N1CCN(C(c2ccccc2)c2ccc(Cl)cc2)CC1 (centres undefined),.,/,.,.,.,/,/,
COc1ccc(CCNC(=O)c2cc3c(C)nn(-c4ccccc4)c3s2)cc1OC,.,/,.,.,.,/,/,
CCCCOCCCNC(=O)C[C@H]1C[C@@]2(C(=O)OC)C(=C[C@H](C(C)(C)C)O[C@@H]2C)N(CCC2=CCCCC2)C1=O,.,/,.,.,.,/,/,
CCCCCC1CCC(c2n[nH]c(=S)n2C)CC1 (centres undefined),.,.,.,20,.,26,.,
CCCCn1c(-c2cccnc2)n[nH]c1=S,.,.,.,22,.,.,.,
O=C(CSc1cc(Cl)ccc1Cl)N/N=C/c1ccc[nH]1,.,/,/,.,.,/,/,
COc1ccccc1NC(=S)N1CCC(c2nc3cc(C)c(C)cc3[nH]2)CC1,.,.,.,21,.,.,.,
O=C(Nc1nc(-c2ccccc2)cs1)c1cccnc1,.,.,.,.,.,/,/,
Cc1ccc(O)c(NC(=S)NC(=O)C(C)C)c1,.,.,.,21,.,.,.,
Cc1ccc(OCCN2C(=O)C(=O)c3cc(C)ccc32)cc1,.,.,.,.,.,/,/,
COC(=O)C1CCN(C(=O)C2CC(=O)N(c3ccc(OC)cc3)C2c2ccc(OC)cc2)CC1 (centres undefined),.,/,.,.,.,/,/,
COc1ccc(OCCNc2cc(N3CCCCC3)ccc2[N+](=O)[O-])cc1,.,.,.,.,.,/,/,
CCCOC(=O)CCCCC1SCC(NC(=O)OC)C1NC(=O)OC (centres undefined),.,.,.,19.6,.,.,.,
Cc1nc(NC(=O)c2cc3c(C)nn(-c4ccccc4)c3s2)sc1C(=O)Nc1ccccc1,.,.,.,.,.,/,/,
C=CCS/C(N)=N\N=C\c1c(O)ccc2ccccc12,.,.,.,20,.,29,.,535nm interf DR=.
N#Cc1ccc(-c2csc(NNC(=O)c3ccc(Br)cc3)n2)cc1,.,.,.,46,.,36,11,
CCNC(=O)c1cc2c(c(-c3cccc(-c4cncnc4)c3)n1)[C@@H](CCO)N(C(C)=O)C2,.,.,.,21.2,.,.,.,
S=c1[nH]nc(-c2ccc(Cl)cc2Cl)n1Cc1ccccc1,.,.,.,20,.,28,.,535nm interf DR=.
CC(C)OC(=O)CSc1nc2c(cc1C#N)CCCCC2,.,.,.,.,.,/,/,
COc1ccc(Cl)cc1NC(=O)C/C(C)=N/NC(=O)COc1ccc(C)cc1,.,.,.,.,.,/,/,
c1ccc(N2CCN(c3ccccc3)C2c2cccnc2)cc1,.,.,.,24,.,.,.,
CCOC(=O)c1cc2sccc2n1CC(=O)Nc1ccc(OC)cc1OC,.,.,.,21,.,.,.,
Cc1cccn2c(=O)c3cc(C(=O)NC4CCCCC4)c(=N)n(CCN4CCOCC4)c3nc12,.,.,.,.,.,/,/,
CN(C)N1C(N)=C(C#N)C(c2cccc([N+](=O)[O-])c2)C2=C1CC(C)(C)CC2=O (centres undefined),.,.,.,20,.,.,.,
CCC[C@H]1[C@@H](OC(=O)NCc2cccnc2)CC[C@@]23CCCN2C(=O)CCC[C@@H]13,.,/,/,.,.,/,/,
